In the emibetuzumab library of Makowski et al. (2022):
Some of the results follow. No count for the full screen is at hand.

B1: VH:VL chains; a variant is named by its letters at X, in order (parent)
chain 1: QVQLVQSGAEVKKPGASVKVSCKASGYTFTDYXMHWVRQAPGQGLEWMGXVNPNXXXTTYNQKFEGRVTMTTDTSTSTAYMELRSLRSDDTAVYYCARXNXLDXWGQGTTVTVSS
chain 2: DIQMTQSPSSLSASVGDRVTITCSVSSSVSSIYLHWYQQKPGKAPKLLIYSTSNLASGVPSRFSGSGSGTDFTLTISSLQPEDFATYYCQVYSGYPLTFGGGTKVEIK

Variants of: B1
Experiment: yeast display scFab, FACS + sequencing
Conditions: with MET
Summary of the method: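 Antigen binding was called positive for sequences present in both antigen-positive samples and negative for those present only in the input. These calls came from deep sequencing, in two replicates, of round-3 sorted and input populations from a heavy-chain CDR mutant scFab yeast surface library. The library was first enriched twice magnetically on HGFR-Fc-coated Protein A beads and then by FACS, gating the top 50% antigen-positive cells after 3 h labelling at room temperature with 1 nM HGFR-Fc plus anti-Myc in PBSB with 1% milk.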

Row | Variant | antigen binding call
1 | SKGENALY | no binding
2 | YKKTGDLY | no binding
3 | YKTGGALY | binds
4 | YKAGGALY | binds
5 | YETETALY | no binding
6 | VKTGGDVY | no binding
7 | AARADDAV | no binding
8 | YRTGGAWD | binds
9 | DREEGSGD | no binding
10 | YRTGGSGD | binds
11 | DATGGAGD | no binding
12 | YRTGDSGD | binds
13 | YRTGGAGD | binds
14 | SETGGAGD | no binding
15 | FATGGSGD | no binding
16 | FTRTNFLS | no binding
17 | VKEKGDVA | no binding
18 | YKRRGSAA | binds
19 | YRGRSSAA | binds
20 | YKARGSAA | binds
21 | YRAKGSAA | binds
22 | YTRAGSAA | no binding
23 | YAARGSAA | no binding
24 | DAKTDDGV | no binding

Row | Variant | antigen binding call
25 | DKEGGDGY | no binding
26 | YGGGGVAA | no binding
27 | YRARSSAA | binds
28 | YTGRGSAA | binds
29 | YGATSSLA | no binding
30 | YGAAGSAA | binds
31 | AREKGSAA | no binding
32 | YREKGSAA | binds
33 | YTKRGSAA | no binding
34 | AAEGGYAV | no binding
35 | VKGASDWA | no binding
36 | VTTKSDSA | no binding
37 | VTTKSDGA | no binding
38 | YREKGAAA | binds
39 | YRARGSLA | binds
40 | YTARGSAA | binds
41 | YRARGSAA | binds
42 | DTRGADAV | no binding
43 | DEGAGDGF | no binding
44 | YKTRGSAA | binds
45 | YKTRGFGA | no binding
46 | YRARSSLA | binds
47 | FAARAFGV | no binding
48 | SEEASDGA | no binding

Row | Variant | antigen binding call
49 | YRAGGVVA | binds
50 | YRAGGFVA | binds
51 | YREGGFVA | no binding
52 | YRAGGSVA | binds
53 | YRAGGYVA | binds
54 | YRKGGFVA | no binding
55 | DTGTGSSA | no binding
56 | STTKSDGV | no binding
57 | VAGTGDWA | no binding
58 | YKGAGALD | no binding
59 | YKKGGSLD | binds
60 | FKGKGAGD | binds
61 | YKGGGALD | binds
62 | YKEEDSLD | no binding
63 | YKGKGALD | binds
64 | FKGKGVGD | no binding
65 | DTTGSASD | no binding
66 | VAGGDDWV | no binding
67 | FKGRGALA | binds
68 | FKGKGALD | binds
69 | YKGKGSLD | binds
70 | YAGEASAV | no binding
71 | VRAGADSV | no binding
72 | YAEESSAD | no binding

Row | Variant | antigen binding call
73 | SEARSSAD | no binding
74 | DAGEASAV | no binding
75 | YRAGSSAD | binds
76 | YRGAASAV | binds
77 | VRAGADAV | no binding
78 | YRAGASAV | binds
79 | YRARSSAD | binds
80 | DAGTAFSS | no binding
81 | VEREADWF | no binding
82 | YREKDSAD | binds
83 | YRAKGSAD | binds
84 | FREKDSAD | no binding
85 | YAEKDAGD | no binding
86 | YRAGASAD | binds
87 | YRARGSAD | binds
88 | DTEEGDVA | no binding
89 | DAKEGDAD | no binding
90 | DTGEADAS | no binding
91 | VRGKGAAD | binds
92 | VKGEAAWD | no binding
93 | VRGKGAWD | binds
94 | VEGKGAGD | no binding
95 | VKGKGAWD | binds
96 | VRGKGAVD | binds

Row | Variant | antigen binding call
97 | VAGKGVLD | no binding
98 | VAGKGAGD | no binding
99 | YEKETVVA | no binding
100 | YKGKSAWD | no binding
101 | YKGKGAWD | binds
102 | YRARSSGV | binds
103 | DRAGDAGV | no binding
104 | SEARSAGV | no binding
105 | SEARSSGV | no binding
106 | YRARSAGV | binds
107 | YRARSASV | binds
108 | STEGDAGA | no binding
109 | DATRGAGY | no binding
110 | ARKGSSGD | no binding
111 | YRKGDSLD | binds
112 | YRKGSSGD | binds
113 | YRKGDSGD | binds
114 | VEKGGSGD | no binding
115 | VRKGSSGD | binds
116 | VTGTGAAV | no binding
117 | YRKGDAGD | binds
118 | FRGRGYAV | binds
119 | FRGRGYVA | binds
120 | FRGRGYWV | binds

Row | Variant | antigen binding call
121 | FAAGSYAV | no binding
122 | FRGRGYVV | binds
123 | VTGEDAVV | no binding
124 | SEEGTAGA | no binding
125 | VRATGYWA | no binding
126 | FRGRGDWV | binds
127 | FAGGGDWV | no binding
128 | YRGRGYWV | binds
129 | YGGTSYSV | no binding
130 | YRGRGYSV | binds
131 | SRGRGYSV | no binding
132 | YRGRGYWA | binds
133 | DRGRGDWV | no binding
134 | AKERGDGV | no binding
135 | VETEGDAV | no binding
136 | YRGRGVWV | binds
137 | YGGRGDWV | no binding
138 | FKGRGAWV | binds
139 | FKGRGVWV | no binding
140 | FRGRGAWV | binds
141 | ARGRGAWV | no binding
